Our source for the z-score and composite z-score values is PubChem BioAssay.

Assay [1] is described as follows: optical density shifts of acrAB sulA E. coli – strain DRC41, OD650, 48 h, E. coli filamentation inducer project, primary screen (AID 1152).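 Further: E. coli MC1000 strain DRC41 lacking acrAB efflux pump and sulA.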 The note with it: higher = more signal, called active from +8 up or from −8 down.
Assay [2] can be described thus: probe aLefty1 binding on compound microarray – biochemical, small-molecule microarray, 635/667 nm fluorescence, primary screen (AID 1153).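 Further: score merges spot fluorescence with signal-to-noise ratio from the scanned slide images.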 The note with it: higher = more signal.
Assay [3] can be described thus: plasmodial surface anion channel blockers, osmotic lysis – cell-based, P. falciparum Indochina, OD700, 1 h, primary screen (AID 1154). The note with it: P. falciparum Indochina infected RBC osmotic lysis, higher = more signal, called active from +8 up or from −8 down.
The nature of assay [4]: plasmodial surface anion channel blockers, osmotic lysis – cell-based, P. falciparum Indochina, OD700, 2 h, primary screen (AID 1155).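 Further: lysis reports solute entry through the parasite surface anion channel PSAC.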 The note with it: P. falciparum Indochina infected erythrocytes, higher = more signal, called active from +8 up or from −8 down.
The nature of assay [5]: changes in parasitized red cell lysis, either direction – P. falciparum Indochina, OD700, 3 h, PSAC antagonist project, primary screen (AID 1156). The conditions noted are these: P. falciparum-infected erythrocytes, osmotic lysis, higher = more signal, called active from +8 up or from −8 down.
A short description of assay [6]: plasmodial surface anion channel blockers, osmotic lysis – cell-based, P. falciparum Indochina, OD700, 18 h, primary screen (AID 1157). The conditions noted are these: P. falciparum Indochina infected erythrocytes, osmotic lysis OD700, 18 h; higher = more signal, called active from +8 up or from −8 down.
The nature of assay [7]: S6 kinase pathway phospho-S6 level changes – cell-based, A549, cytoblot, luminescence, serum-stimulated, primary screen (AID 1158).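 Further: serum-stimulated A549 lung adenocarcinoma cells; signal is phosphorylated S6 detected by cytoblot immunostaining with HRP secondary.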 The note with it: 5 h, higher = more signal.
In assay [8] the target is NADPH oxidase 2 (Homo sapiens) (UniProt P04839). As to the kind of experiment: compounds shifting NOX2 Amplex Red fluorescence – cell-based, HEK293-NOX2, PMA-stimulated, NOX inhibitor project, primary screen (AID 1159). Further: test concentration not given here. The note with it: 45 min, higher = more signal, called active from +8 up or from −8 down.
For assay [9], the target named is NADPH oxidase 4 (Homo sapiens) (UniProt Q9NPH5). As to the kind of experiment: compounds shifting NOX4 Amplex Red fluorescence – cell-based, HEK293-NOX4, tetracycline-induced, NOX inhibitor project, primary screen (AID 1160). The note with it: HEK293-NOX4, Amplex Red H2O2 fluorescence, 45 min; higher = more signal, called active from +8 up or from −8 down.
The target in assay [10] is NADPH oxidase 5 (Homo sapiens) (UniProt Q96PH1). As to the kind of experiment: compounds shifting NOX5 Amplex Red fluorescence – cell-based, HEK293-NOX5, NOX inhibitor project, primary screen (AID 1161). The note with it: HEK293-NOX5, ionomycin, 45 min, higher = more signal.

Activity calls are given as the source filed them.

Sequence of NADPH oxidase 2 (Homo sapiens) (P04839 whole entry, looked up): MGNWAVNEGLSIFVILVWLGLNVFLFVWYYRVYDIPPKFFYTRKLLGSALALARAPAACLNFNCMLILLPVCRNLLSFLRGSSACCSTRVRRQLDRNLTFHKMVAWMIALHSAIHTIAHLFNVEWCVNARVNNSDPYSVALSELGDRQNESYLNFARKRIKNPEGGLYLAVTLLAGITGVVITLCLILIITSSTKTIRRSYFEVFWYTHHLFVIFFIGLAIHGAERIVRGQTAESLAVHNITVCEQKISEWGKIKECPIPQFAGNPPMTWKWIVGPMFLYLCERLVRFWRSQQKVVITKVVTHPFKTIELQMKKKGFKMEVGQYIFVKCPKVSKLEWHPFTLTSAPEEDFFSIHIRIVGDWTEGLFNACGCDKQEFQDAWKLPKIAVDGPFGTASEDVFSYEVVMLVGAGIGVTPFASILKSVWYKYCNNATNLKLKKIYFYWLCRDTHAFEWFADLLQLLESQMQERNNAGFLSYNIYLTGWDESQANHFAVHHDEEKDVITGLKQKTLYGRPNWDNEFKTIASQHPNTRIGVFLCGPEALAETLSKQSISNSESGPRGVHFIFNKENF
Sequence of NADPH oxidase 4 (Homo sapiens) (Q9NPH5 whole entry, looked up): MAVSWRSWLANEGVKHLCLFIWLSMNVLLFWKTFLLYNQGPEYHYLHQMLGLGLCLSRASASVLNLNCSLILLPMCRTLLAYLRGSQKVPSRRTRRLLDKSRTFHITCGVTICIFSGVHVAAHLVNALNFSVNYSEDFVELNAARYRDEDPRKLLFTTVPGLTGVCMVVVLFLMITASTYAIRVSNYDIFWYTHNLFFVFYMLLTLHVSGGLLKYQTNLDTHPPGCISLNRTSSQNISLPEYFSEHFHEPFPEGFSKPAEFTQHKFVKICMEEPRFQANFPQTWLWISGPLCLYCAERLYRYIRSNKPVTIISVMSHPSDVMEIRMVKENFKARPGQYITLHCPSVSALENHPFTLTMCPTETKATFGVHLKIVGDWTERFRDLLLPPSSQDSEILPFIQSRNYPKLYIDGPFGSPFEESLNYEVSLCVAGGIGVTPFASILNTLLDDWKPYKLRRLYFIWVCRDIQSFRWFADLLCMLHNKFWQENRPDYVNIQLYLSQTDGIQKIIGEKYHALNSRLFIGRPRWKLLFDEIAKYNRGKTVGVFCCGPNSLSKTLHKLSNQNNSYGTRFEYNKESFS
Sequence of NADPH oxidase 5 (Homo sapiens) (Q96PH1 whole entry, looked up): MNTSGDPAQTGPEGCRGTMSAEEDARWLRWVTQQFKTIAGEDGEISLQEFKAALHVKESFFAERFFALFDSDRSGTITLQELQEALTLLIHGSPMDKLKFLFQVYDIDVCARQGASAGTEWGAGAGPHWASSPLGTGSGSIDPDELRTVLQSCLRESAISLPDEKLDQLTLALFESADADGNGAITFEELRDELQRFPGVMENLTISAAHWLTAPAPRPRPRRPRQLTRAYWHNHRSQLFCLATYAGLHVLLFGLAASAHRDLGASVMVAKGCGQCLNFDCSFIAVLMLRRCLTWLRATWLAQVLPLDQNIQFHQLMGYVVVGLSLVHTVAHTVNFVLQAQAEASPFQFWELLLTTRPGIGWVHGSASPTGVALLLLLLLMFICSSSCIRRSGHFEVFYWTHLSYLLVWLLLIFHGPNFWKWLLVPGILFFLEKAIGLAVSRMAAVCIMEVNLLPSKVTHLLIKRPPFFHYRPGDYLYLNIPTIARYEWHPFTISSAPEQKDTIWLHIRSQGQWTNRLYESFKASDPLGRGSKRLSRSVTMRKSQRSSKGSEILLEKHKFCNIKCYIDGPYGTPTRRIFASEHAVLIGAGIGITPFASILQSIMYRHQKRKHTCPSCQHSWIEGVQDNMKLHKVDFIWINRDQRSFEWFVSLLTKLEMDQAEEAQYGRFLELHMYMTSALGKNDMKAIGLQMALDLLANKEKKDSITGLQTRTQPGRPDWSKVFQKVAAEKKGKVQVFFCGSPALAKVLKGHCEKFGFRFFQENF

As to `NCCCCCNC(=O)[C@@H]1C[C@@H]2C(=O)NCC(=O)N2[C@@H]1c1ccc(O)cc1`, the z-score in assay [1] is -0.142 (inactive); in assay [3], 0.539 (inactive); in [4], 0.115 (inactive); in assay [5], -0.563 (inactive); in assay [6], -0.0673 (inactive); in [7], -0.47. Moreover, the z-score is -0.354 (inactive) in [8], -0.0757 (inactive) in assay [9] and 0.564 in assay [10]. In assay [2], this compound yielded a composite z-score of -0.0984.

For `CN1C2C=C(CCCO)C(C3C(=O)N(C(N)=O)C(=O)C32)C1c1ccc(CN2CCCC2)cc1` (stereo not given), the z-score in assay [1] is 0.0489 (inactive); in assay [3] it was 0.114 (inactive); in assay [4], 0.229 (inactive); in assay [5] it was -0.695 (inactive); in [6], -0.11 (inactive); in assay [7], -0.0852. Moreover, the z-score was -1.52 (inactive) in assay [8], 0.171 (inactive) in assay [9] and -0.0223 in [10]. The composite z-score in assay [2] was -0.189.

With `O=C1OCC=C[C@H]2OC34C=CCN(CCN5CCOCC5)C(=O)[C@H]3N(CCCO)C(=O)[C@@H]4[C@@H]12` (stereo not given in full), the z-score is 0.109 (inactive) in assay [1]; 0.64 (inactive) in assay [3]; -0.385 (inactive) in assay [4]; 1.27 (inactive) in [5]; -1.19 (inactive) in assay [6]; 1.08 in [7]. Further, the results for the z-score in [8], in assay [9] and in assay [10] were 0.812 (inactive), -1.16 (inactive) and 0.375, respectively. In assay [2], this compound gave a composite z-score of -0.147.

As for `Cc1ccc(S[C@]2(C(=O)NCC(F)(F)F)CC(=O)N(C(C)C)[C@@H]2c2ccc(CO)cc2I)cc1`, the z-score was 0.302 (inactive) in assay [1]; 4.6 (inactive) in [3]; 0.383 (inactive) in assay [4]; 0.24 (inactive) in [5]; 0.548 (inactive) in assay [6]; 0.303 in [7]. Also, the z-score in assay [8] is 1.81 (inactive); in [9], -2.38 (inactive); in assay [10], 1.5. In addition, in assay [2], the composite z-score worked out at 0.108.

For `COC(=O)[C@@]1(Cc2ccc(OC)cc2)[C@H]2c3cc(C(=O)N4CCCC4)n(Cc4ccsc4Br)c3C[C@H]2CN1C(=O)c1ccccc1`, the z-score in assay [1] is -0.68 (inactive); in [3], 0.538 (inactive); in assay [4], -0.155 (inactive); in assay [5] it was 0.0114 (inactive); in assay [6], 0.469 (inactive); in [7], 0.0613. Moreover, the results for the z-score in assay [8], in assay [9] and in assay [10] were 0.289 (inactive), -0.137 (inactive) and -1.24, respectively. The same compound had a composite z-score in [2] of 0.0429.

For the compound `CC(C)[C@@H](CO)NC(=O)[C@H]1[C@@H](c2ccccc2)N(c2ccccc2)O[C@@H]1C`, the z-score was 1.6 (inactive) in assay [1]; 0.785 (inactive) in assay [3]; -0.0799 (inactive) in assay [4]; -0.466 (inactive) in [5]; -0.0146 (inactive) in assay [6]; 0.444 in [7]. The z-score was -0.982 (inactive) in [8], 0.366 (inactive) in [9] and 0.153 in assay [10]. This compound also showed a composite z-score in assay [2] of -0.151.

As to `CCOC1=C2C(CN(S(=O)(=O)c3ccc(C)cc3)C2c2ccc(C)cc2)C2C(=O)N(c3ccccc3)C(=O)C2C1` (stereo not given), the z-score in [1] is -0.0859 (inactive); in [3], 1.87 (inactive); in [4], 1.24 (inactive); in assay [5] it was 0.398 (inactive); in [6], 0.855 (inactive); in assay [7], -0.258. In addition, the z-score in [8] was 1.12 (inactive); in assay [9], 0.103 (inactive); in [10], -0.229. In addition, the composite z-score in assay [2] was 0.0839.

In the case of `O=C1C2C=CC(C(O)c3ccc(F)cc3)N(Nc3ccccc3F)C2C(=O)N1c1ccccc1` (stereo not given), the z-score is -1.13 (inactive) in [1]; 6.83 (inactive) in assay [3]; 1.4 (inactive) in [4]; -0.196 (inactive) in assay [5]; 0.998 (inactive) in assay [6]; -1.06 in [7]. The z-score is -2.22 (inactive) in assay [8], -4.97 (inactive) in assay [9] and -2.17 in [10]. Also, the composite z-score in assay [2] worked out at 0.336.

As for `COc1ccc(C(=O)O[C@H]2CC[C@]3(C)C4=C(CCC3C2(C)C)[C@]2(C)CC[C@H]([C@H](C)CCCC(C)C)[C@@]2(C)CC4)cc1` (stereo not given in full), the z-score is 3.06 (inactive) in assay [1]; -0.44 (inactive) in assay [3]; -0.787 (inactive) in assay [4]; -0.246 (inactive) in assay [5]; -1.6 (inactive) in assay [6]; 1.86 in [7]. The values for the z-score in [8], in assay [9] and in assay [10] were -0.13 (inactive), 0.257 (inactive) and 0.467, respectively. For the same compound, the composite z-score in assay [2] was -0.192.

On to `CCOC(=O)C[C@H]1[C@H](OC(=O)Cc2ccc3c(c2)OCO3)[C@@H](NC(=O)c2ccc3ccccc3c2)c2cc(OCCCO)ccc2N1C(=O)c1ccccc1`, for which the z-score in assay [1] is 1.87 (inactive); in assay [3], 4.03 (inactive); in assay [4] it was 0.522 (inactive); in assay [5], -0.552 (inactive); in assay [6], 0.26 (inactive); in assay [7], 0.0043. The results for the z-score in assay [8], in assay [9] and in assay [10] were -0.363 (inactive), 0.321 (inactive) and -2.56, respectively. Further, the composite z-score in [2] is 0.0479.

As for `COc1ccc(C(O)C2C=CC3C(=O)N(C)C(=O)C3N2N2CCCCC2)c2ccccc12` (stereo not given), the z-score in assay [1] was -1.53 (inactive); in assay [3] it was 1.24 (inactive); in assay [4] it was 1.05 (inactive); in assay [5], 1.01 (inactive); in assay [6], 0.778 (inactive); in assay [7], -1.08. For the same compound, the z-score is 0.273 (inactive) in [8], -1.72 (inactive) in [9] and 1.03 in assay [10]. In addition, the composite z-score in assay [2] worked out at 0.517.

Take `[N-]=[N+]=Nc1ccccc1C[C@@]1(C(=O)NCCN2CCOCC2)N=C(c2ccc(OCCCO)cc2)O[C@@H]1c1ccccc1`: the z-score in [1] is 1.06 (inactive); in assay [3] it was 28.8 (active); in [4], 24.3 (active); in [5], 2.41 (inactive); in assay [6] it was 5.39 (inactive); in assay [7], 0.368. In addition, the z-score in assay [8] was -0.57 (inactive); in assay [9], 1.25 (inactive); in assay [10], 0.589. In addition, in [2], the composite z-score came to 0.234.

Take `CC(C)(C)OC(=O)CC[C@]12N=C(c3ccc(OCCCO)cc3)O[C@H]1c1ccccc1N(CCS(=O)(=O)c1ccccc1)C2=O`: the z-score in [1] was -1.59 (inactive); in assay [3], 32.2 (active); in assay [4], 28.5 (active); in assay [5], 4.08 (inactive); in assay [6] it was 8.71 (active); in [7], -0.321. In addition, the z-score in assay [8] is -0.859 (inactive); in assay [9] it was 1.12 (inactive); in assay [10], -1.06. In addition, the composite z-score in assay [2] amounted to 0.447.
